Reference: PubChem BioAssay (Tox21)
Inconclusive results are not listed. Active and inactive are the calls of the source. Calls come from the whole dose curve; as a rule, active = well fitted activation curve with a large enough effect in the repeat runs; inconclusive = weak or mixed curves; inactive = flat fitted curve, though single readings scatter. Where a SMILES comes first, the peptide text is derived from it.
% is set by controls: 0 for no effect and ±100 for the full control effect; potency is the fitted concentration of half-maximal effect.

Test: A CellTox Green Cytotoxicity Assay to monitor cytotoxicity in HEK293 cells - 16 hour (AID 1224888); note: nearly all actives have a fitted effect of over 35% in size
Conditions: CellTox Green fluorescence; series mostly up to 76.8 µM; activity change: at the top concentration
Text: National Center for Advancing Translational Sciences [NCATS]
NIH Chemical Genomics Center [NCGC]
U.S. Environmental Protection Agency [EPA]
National Institutes of Environmental Health Sciences [NIEHS]
National Toxicology Program [NTP]
Cell-based models are critical for drug discovery. Determining the natural cytotoxic effects resulting from test compounds is an essential research activity. A CellTox Green Cytotoxicity Assay to monitor cytotoxicity in real time of continues cell culture during 40 hours of the compound treatment was used to screen Tox21 10K library compounds in Hek293 cells. CellTox Green Cytotoxicity Assay is a nonlytic, homogeneous, biofluorescent method to measure cytotoxicity in cell culture after experimental manipulation. The assay system uses a proprietary asymmetric cyanine dye that is excluded from viable cells but preferentially stains the dead cell's DNA. […] Viable cells produce no appreciable increases in fluorescence. Therefore, the fluorescence signal produced by the binding interaction with dead cell DNA is proportional to cytotoxicity.
The mixture of Hek293 cell suspension and reagents were dispensed at 600cells/6 ul/well in 1536-well tissue culture treated black solid bottom plates using a Multidrop dispenser. After the assay plates were incubated at a 37 C/5% CO2 incubator for 5 hours, 23 nL of compounds dissolved in DMSO, positive and negative controls was transferred to the assay plate by a pintool work station. The plates were incubated at 37 C for 40 hours. The fluorescence intensity were measured at 0h, 8h, 16h, 24h, 32h and 40h time points using ViewLux plate reader during compound treatment.
In the case of CN(C)C(C)(C)CO, the “activity change” value is reported as -1.55% (inactive).
With C=CCN1C[C@H](C(=O)N(CCCN(C)C)C(=O)NCC)C[C@@H]2c3cccc4[nH]cc(c34)C[C@H]21 the “activity change” value was 0.279% [at 35.3 µM, active compounds read high] (inactive).
For CN(C)CC/C=C1/c2ccccc2COc2ccc(CC(=O)O)cc21, the “activity change” value was 1.18% [at 35.3 µM, active compounds read high] (inactive).
With CNCCS(=O)(=O)O the “activity change” value was 1.59% (inactive).
For CCOC(CN1CCN(CC(C)C(=O)c2ccccc2)CC1)c1ccccc1 (stereo not given), the activity change was -4.55% [at 15.8 µM, active compounds read high] (inactive).
In the case of Fc1ccccc1, the “activity change” value is reported as -5.22% (inactive).
In the case of COc1ccc(CCO)cc1, the “activity change” value is reported as -11.3% (inactive).
With CC(=O)N[C@@H](CO)C(=O)N[C@@H](CC(=O)O)C(=O)N[C@@H](CCCCN)C(=O)N1CCC[C@H]1C(=O)O (Ac-SDKP-OH) the “activity change” value was -2.91% [at 35.3 µM, active compounds read high] (inactive).
With CCC/C=C(\C=O)CC the “activity change” value was -10.4% (inactive).
For Nc1nnnn1-c1ccccc1, the “activity change” value was -0.244% [at 35.3 µM, active compounds read high] (inactive).
For CC(O)COC(C)(C)C (stereo not given), the “activity change” value was 12% (inactive).
For OCCN1CCOCC1, the “activity change” value was 4.41% (inactive).
With c1ccc2c(CC3=NCCN3)cccc2c1 the “activity change” value was -2.01% [at 35.3 µM, active compounds read high] (inactive).
With O=C(Cl)c1ccccc1[N+](=O)[O-] the “activity change” value was 7.9% (inactive).
In the case of CC(=O)c1cc(C)oc1C, the “activity change” value is reported as -8.88% (inactive).
With CC(C)OC(=O)CCC(=O)OC(C)C the “activity change” value was -1.45% (inactive).
With COC(=O)CCCCC(=O)O the “activity change” value was -7.16% (inactive).
With CC1c2ccccc2CN1NC(=O)c1ccc(Cl)c(S(N)(=O)=O)c1 (stereo not given) the “activity change” value was 6.76% [at 35.3 µM, active compounds read high] (inactive).
For NCC1(Cc2noc(=O)[nH]2)CCCCC1, the “activity change” value was -1.99% (inactive).
In the case of Cc1cc(-c2ccccc2)nnc1NCCN1CCOCC1, the “activity change” value is reported as 18.4% [at 35.3 µM, active compounds read high] (inactive).
In the case of Cc1c(N)cccc1Cl, the “activity change” value is reported as -5.34% (inactive).
For CC(C)CO, the “activity change” value was -4.49% (inactive).
With O=C(O)CSCC(=O)NC1CCSC1=O (stereo not given) the “activity change” value was 2.02% [at 35.3 µM, active compounds read high] (inactive).
With COc1cc2c(cc1OC)C(=O)C(CC1CCN(Cc3ccccc3)CC1)C2 (stereo not given) the “activity change” value was -9.51% [at 35.3 µM, active compounds read high] (inactive).
With COC(=O)c1cc(Cl)cc(Cl)c1 the “activity change” value was 1.13% (inactive).
For CC(C)C[C@@H]1[C@H](c2ccccc2)OC(=O)N1CCCN1CCCCCC1, the “activity change” value was 2.62% [at 35.3 µM, active compounds read high] (inactive).
With CC1(C)Cc2cccc(N)c2O1 the “activity change” value was 2.55% (inactive).
In the case of CC(=O)OC(C)=O, the “activity change” value is reported as -18.4% (inactive).
For O=C(NCN1CCOCC1)c1cnccn1, the “activity change” value was -3.02% [at 35.3 µM, active compounds read high] (inactive).
With CC(C)[C@H]1CC[C@H](C)C[C@@H]1O the “activity change” value was 0.479% (inactive).
In the case of CC(=O)OCC(=O)Nc1cc(C#N)cc(NC(=O)COC(C)=O)c1Cl, the “activity change” value is reported as 1.68% [at 35.3 µM, active compounds read high] (inactive).
With CC(=O)C(C)O (stereo not given) the “activity change” value was 0.766% (inactive).
With CN1C[C@@H]2C[C@H]1CN2c1cc2c(cc1F)c(=O)c(C(=O)O)cn2C1CC1 the activity change was -3.93% [at 15.8 µM, active compounds read high] (inactive).
With CC1OCCC1=O (stereo not given) the “activity change” value was 1.94% (inactive).
In the case of COc1cc2c(cc1OC)CN(C(=O)[C@H](C)N[C@@H](CCc1ccccc1)C(=O)O)[C@H](C(=O)O)C2, the “activity change” value is reported as -12.4% [at 35.3 µM, active compounds read high] (inactive).
For CCCC(=O)OC/C=C(\C)CCC=C(C)C, the Potency was 54.9 µM (active).
In the case of O=C1CCC(=O)N1Cl, the “activity change” value is reported as -2.92% (inactive).
For C=CC/C=C/C, the “activity change” value was -9.41% (inactive).
For [O-][n+]1cccc(/C(Cl)=N/OC[C@@H](O)CN2CCCCC2)c1, the “activity change” value was 9.35% [at 35.3 µM, active compounds read high] (inactive).
For CC(C)CCOC(=O)c1ccccc1, the “activity change” value was -0.589% (inactive).
